# Data published in the supplement of paper PMC6992640.
# ± gives the standard deviation of the averaged measurements.
# Key:
# Experiment in all cases: cell viability (% of vehicle); higher = less cytotoxic
# HCI01 [1] = cells of a triple-negative basal-like breast cancer xenograft; conditions: 1 µM; 72 h
# UCD52 [2] = cells of a triple-negative basal-like breast cancer xenograft; conditions: 1 µM; 72 h
# WHIM2 [3] = cells of a triple-negative basal-like breast cancer xenograft; conditions: 1 µM; 72 h
# WHIM30 [4] = cells of a triple-negative basal-like breast cancer xenograft; conditions: 1 µM; 72 h
# HCI01 [5] = conditions: 10 µM; 72 h
# HCI03 = cells of an ER-positive luminal breast cancer xenograft; conditions: 10 µM; 72 h
# HCI09 = cells of a triple-negative luminal androgen receptor type breast cancer xenograft; conditions: 10 µM; 72 h
# HCI11 = cells of an ER-positive luminal breast cancer xenograft; conditions: 10 µM; 72 h
# HCI13 = cells of an ER-positive luminal breast cancer xenograft; conditions: 10 µM; 72 h
# HCI16 = cells of a triple-negative basal-like breast cancer xenograft; conditions: 10 µM; 72 h
# UCD52 [6] = conditions: 10 µM; 72 h
# WHIM2 [7] = conditions: 10 µM; 72 h
# WHIM30 [8] = conditions: 10 µM; 72 h
SMILES,cell viability (HCI01 [1]),cell viability (UCD52 [2]),cell viability (WHIM2 [3]),cell viability (WHIM30 [4]),cell viability (HCI01 [5]),cell viability (HCI03),cell viability (HCI09),cell viability (HCI11),cell viability (HCI13),cell viability (HCI16),cell viability (UCD52 [6]),cell viability (WHIM2 [7]),cell viability (WHIM30 [8])
CC(NCCCc1cccc(C(F)(F)F)c1)c1cccc2ccccc12.Cl (stereo not drawn) [Cinacalcet HCl],94.5,85.7,76.7,81.6,38.8 ± 2.6,46.8,21.6 ± 4.7,64.8,43.3 ± 2.8,43.6,29.6 ± 2.4,43.2 ± 5.7,27.6 ± 1.3
CS(=O)(=O)O.Cc1c(O)cccc1C(=O)NC(CSc1ccccc1)C(O)CN1CC2CCCCC2CC1C(=O)NC(C)(C)C (stereo not drawn) [Nelfinavir Mesylate],90.1,61.6,101,81.4,64.3 ± 30,92.1,30.1 ± 3.1,104,48.22 ± 0.17,53.7,48 ± 2,38.4 ± 2,71.9 ± 5.4
CC[C@@]1(O)C(=O)OCc2c1cc1n(c2=O)Cc2cc3c(CN(C)C)c(O)ccc3nc2-1 [Topotecan],65.9,101,56.5,37.4,42.8 ± 6.2,128,28.1 ± 0.98,44.4,49.1 ± 5.8,73,42.4 ± 0.96,44.5 ± 3.2,83.2 ± 6.8
C#Cc1cccc(Nc2ncnc3cc(OCCOC)c(OCCOC)cc23)c1.Cl [Erlotinib Hydrochloride],63.1,68.3,50.1,80.5,75.1 ± 35,50,59 ± 12,104,69.8 ± 5.8,100,52.4 ± 1.8,48 ± 8.3,84.5 ± 5.2
CNCCCC12CCC(c3ccccc31)c1ccccc12.Cl [Maprotiline HCl],90.9,81.1,93.2,83.3,89.8 ± 4.9,75.5,56.8 ± 21,78.4,107.1 ± 0.46,80.2,35.4 ± 2.8,66.6 ± 10,44.8 ± 30
CC[C@@H]1/C=C(\C)C[C@H](C)C[C@H](OC)[C@H]2O[C@@](O)(C(=O)C(=O)N3CCCC[C@H]3C(=O)O[C@H](/C(C)=C/[C@@H]3CC[C@H](Cl)[C@H](OC)C3)[C@H](C)[C@@H](O)CC1=O)[C@H](C)C[C@@H]2OC [Pimecrolimus],102,89,82.4,86,71.4 ± 29,65.3,29.4 ± 5.2,76.9,56.5 ± 5.4,71.1,43.9 ± 8,62.5 ± 15,87.7 ± 14
CCCCCCCCCCCC1=C(O)C(=O)C=C(O)C1=O [Embelin],92.8,86.8,93.5,85.6,75.6 ± 18,97.1,22.8 ± 1.3,54.1,86.3 ± 2.1,92.7,72.3 ± 5.4,77.1 ± 2.9,70.1 ± 13
CC(C)N=c1cc2n(-c3ccc(Cl)cc3)c3ccccc3nc-2cc1Nc1ccc(Cl)cc1 [Clofazimine],88.1,84.9,90.3,80.2,54.8 ± 28,83.9,38.8 ± 13,88.8,43.6 ± 9.1,77.6,44.2 ± 1.7,53.1 ± 15,68.8 ± 6.1
CCOc1nc2cccc(C(=O)OC(C)OC(=O)OC3CCCCC3)c2n1Cc1ccc(-c2ccccc2-c2nn[nH]n2)cc1 (stereo not drawn) [Candesartan Cilexetil],88.5,97.3,106,99.7,18.1 ± 12,94.5,18.3 ± 4.6,72.3,47.71 ± 0.052,75.3,74.3 ± 16,37.6 ± 6.6,128 ± 5.3
Cl.Cl.Fc1ccc(C(c2ccc(F)cc2)N2CCN(CC=Cc3ccccc3)CC2)cc1 [Flunarizine 2HCl],106,94.1,101,88.9,106 ± 20,82.4,82.2 ± 42,96.5,75.4 ± 9.1,106,46.7 ± 2.5,38.9 ± 12,87.3 ± 8.5
Cc1ccc(-n2[nH]c(C)c(NN=C3C=CC=C(c4cccc(C(=O)O)c4)C3=O)c2=O)cc1C [Eltrombopag],85.8,94.6,101,96.2,28.3 ± 15,94.9,20.5 ± 4.7,60.9,54.9 ± 3,125,57 ± 2.9,37.8 ± 14,–
CO[C@H]1C[C@@H]2CC[C@@H](C)[C@@](O)(O2)C(=O)C(=O)N2CCCC[C@H]2C(=O)O[C@H]([C@H](C)C[C@@H]2CC[C@@H](O)[C@H](OC)C2)CC(=O)[C@H](C)/C=C(\C)[C@@H](O)[C@@H](OC)C(=O)[C@H](C)C[C@H](C)/C=C/C=C/C=C/1C [Rapamycin (Sirolimus)],78.1,52.6,68.3,75.4,40.4 ± 7.5,69.6,30.6 ± 8.6,51.6,39.5 ± 5.2,57.1,25.5 ± 2.9,42 ± 2.1,68.9 ± 29
CN1CCN(CCOc2cc(OC3CCOCC3)c3c(Nc4c(Cl)ccc5c4OCO5)ncnc3c2)CC1 [Saracatinib (AZD0530)],67.9,38.7,33.9,57.5,63.85 ± 0.43,48.7,68.3 ± 18,105,53 ± 1.4,69.1,43.8 ± 5.4,40.2 ± 11,84.6 ± 3.6
